About 83,000 compounds went through this panel and 20% of them were active in at least one assay; those are over-represented in the sample as a whole.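 Interpretation: 100, growth as untreated; towards 0, rising growth inhibition; 0, no net growth; 0 to -100, cell death. Compounds scoring below 10 were considered active.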 Active and inactive are the calls of the source.

In the assay the test system is HCT-15 colon. The experiment in a line: NCI-60 one-dose screen, 48 h (100 = growth as untreated, 0 = no growth, -100 = all killed). The following applies: 10 µM unless noted.
In the case of `C=CCn1c(SCC(=O)Nc2ccc(C(=O)/C=C/c3ccc(Cl)cc3)cc2)nnc1-c1c[nH]c2ccccc12`, the growth was 62.9% (inactive).

In the case of `O=C(NNc1nc2cc(F)c(F)cc2n2c(CN3CC4CNCC4C3)ccc12)c1cnccn1` (stereo not drawn), the growth is 23% (inactive).

Consider `COc1ccc2c(c1)c(CC(=O)[Se]CC#N)c(C)n2C(=O)c1ccc(Cl)cc1`, for which the growth is 7.36% (active).

As for `O=C(NNc1nc2cc(F)ccc2n2c(CN3CCC(O)C3)ccc12)c1cnccn1` (stereo not drawn), the growth is 25.7% (inactive).

On to `COc1ccc(COc2ccc(/C=C3\C(=O)Nc4ccccc43)cc2OC)cc1`, for which the growth is 105% (inactive).

Consider `O=C(NNc1nc2cc(F)ccc2n2c(CO)ccc12)c1cnccn1`, for which the growth is 22.9% (inactive).

For the compound `N#Cc1cn(Cc2ccc(Cl)cc2Cl)c(C(=O)c2ccc(Br)cc2)c1N`, the growth was 94.6% (inactive).

For the compound `O=C(CN1CCN(c2cc(=O)n(-c3ccccc3)c3ccccc23)CC1)Nc1nc(-c2ccccc2)cs1`, the growth is 25.2% (inactive).

As to `COc1ccc(CCOc2cc3c(cc2OC)CCN(C(=O)NCc2cocn2)C3c2ccc(C)cc2C)cc1` (stereo not drawn), the growth is 5.53% (active).

On to `COc1ccc(Oc2ccc(/C=N/NC(=O)CSc3nc4ccccc4c(=O)n3-c3ccc(Cl)cc3)cc2)cc1`, for which the growth is 56% (inactive).

As for `N#Cc1cccc(CN2CCC3=C(C2)C(=O)N(Cc2ccc(Cl)cc2)C2=NCCCN23)c1`, the growth is 16.6% (inactive).

For `O=C(NNc1nc2cc(F)ccc2n2c(CN3CC4CNCC4C3)ccc12)c1cnccn1` (stereo not drawn), the growth is 18.1% (inactive).

Turning to `CCOc1ccccc1NC1=C(Cl)C(=O)c2nc(C)ccc2C1=O`, the growth is -76.6% (active).

As for `CCCCCc1ccc(S(=O)(=O)Nc2cccc(-c3csc(NC(=O)CCCCCN4CCN(CCO)CC4)n3)c2)cc1`, the growth is 43.1% (inactive).

On to `CCOc1ccc(NC2=C(Cl)C(=O)c3nc(C)ccc3C2=O)cc1`, for which the growth was -83.2% (active).

`COc1cc(/C=C2\C(=O)Nc3ccccc32)ccc1OCc1ccc(Cl)cc1`: the growth is 93.9% (inactive).

As to `COc1cc(-c2nc(SCCC(C)C)nc(NNC(=O)c3ccncc3)c2C#N)cc(OC)c1OC`, the growth was 78.1% (inactive).

As for `O=C(NNc1nc2cc(F)cc(F)c2n2cccc12)c1cnccn1`, the growth is 24.8% (inactive).

As to `O=C(CCn1cc[n+](CC(=O)c2ccc(-c3ccccc3)cc2)c1)Nc1cccc2cccnc12`, the growth is 96.5% (inactive).

In the case of `COc1c(N2CC3CCCNC3C2)c(F)cc2c(=O)c(C(=O)N/N=C/c3ccc4c(c3)OCO4)cn(C3CC3)c12` (stereo not drawn), the growth is 3.7% (active).

Take `COc1ccc(/C=C(/C)c2ccc3ccc(OC)cc3[o+]2)c(O)c1`: the growth was 22.5% (inactive).

As to `CN(C)CCNC(=O)c1ccc(-c2nc3ccc4[nH]ncc4c3c3c2CCC3)cc1`, the growth is 17.2% (inactive).

For the compound `COc1ccccc1NC1=C(Cl)C(=O)c2nc(C)ccc2C1=O`, the growth was -47% (active).

`CCNC(=O)N1CCc2cc(OC)c(OCCc3ccc(OC)cc3)cc2C1c1ccc(Cl)cc1C` (stereo not drawn): the growth is 9.66% (active).

With `Cc1cc2nc(C(Cl)Cl)nc(-c3cccs3)n2n1`, the growth was 11.4% (inactive).

On to `CN(C)CCNC(=O)c1ccc(-c2nc3ccc4[nH]ncc4c3c3c2COCC3)cc1`, for which the growth is 84.7% (inactive).

Consider `CN1CCN(Cc2ccc(NC(=O)c3cncc(C#Cc4cnc5ccc(OCC(C)(C)O)nn45)c3)cc2C(F)(F)F)CC1`, for which the growth was -39.2% (active).

As to `Nc1ncc(-c2ccc3ncnc(Nc4cccc(Cl)c4F)c3c2)cn1`, the growth was 56.4% (inactive).

On to `COc1ccc(/C=C/C(=O)c2cccc(NC(=O)CSc3nc4ccccc4c(=O)n3-c3ccccc3)c2)cc1OC`, for which the growth was 89.5% (inactive).

With `O=C(NNc1nc2cc(F)ccc2n2c(CN3CCCC3)ccc12)c1cnccn1`, the growth is 23% (inactive).

With `CC/C(=C/c1c(O)cccc1OC)c1ccc2c(OC)cccc2[o+]1`, the growth is 92.2% (inactive).

For `CS(=O)(=O)Nc1cc(-c2ccc3ncc(C#N)c(NCc4ccccc4F)c3c2)cnc1Cl`, the growth was 8.34% (active).

As for `COc1ccccc1-n1cc(C#N)c(N)c1C(=O)c1ccc(Cl)cc1`, the growth is 36.2% (inactive).

Turning to `N=c1c2cc(-c3ccccc3)oc2ncn1/N=C/c1ccc(Cl)cc1`, the growth was 56.8% (inactive).

In the case of `C=CCn1c(SCC(=O)Nc2ccc(C(=O)/C=C/c3cc(OC)c(OC)c(OC)c3)cc2)nnc1-c1c[nH]c2ccccc12`, the growth was -20.3% (active).

As for `COC(=O)C[Se]C(=O)Cc1c(C)n(C(=O)c2ccc(Cl)cc2)c2ccc(OC)cc12`, the growth was 11.5% (inactive).

On to `COc1ccc(NC2=C(Cl)C(=O)c3nc(C)ccc3C2=O)cc1OC`, for which the growth is 82.3% (inactive).

Consider `NC(N)=Nc1ccc(Oc2cccc(NC(N)=Nc3ccc(I)cc3F)c2)cc1`, for which the growth was 86.9% (inactive).

Source of the values: PubChem BioAssay (NCI).
